From PubChem BioAssay (EPA / NIEHS)
Inconclusive results are not listed. Calls of active or inactive are those of the source. Rule for the calls, unless noted: active = hit-call score of the fitted dose curve at least 0.9, where 1 is the maximum; inactive = score below 0.9.

What was measured:
[1] = ACEA_ER_80hr: ACEA Biosciences xCELLigence Real-Time Cell Analysis on Estrogen Receptor Agonism for Proliferation (AID 2282667; active = hit-call score of the fitted dose curve at least 0.9, where 1 is the maximum); settings: T47D proliferation, impedance (xCELLigence), 80 h
Method in brief: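 Cell-growth kinetics were measured by impedance in T47D cells treated continuously with compound (top 100 uM final, 1:4 steps, 8 points). Activity at 80 h was scored as signal gain over the DMSO baseline.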

[2] = APR_HepG2_CellCycleArrest_24hr: Apredica 24-hour HepG2 Assay for Cell Cycle Arrest (AID 2282905); settings: imaging, actives raise or lower the signal;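 note: cell cycle arrest scored as ratio of 2N to 4N nuclear DNA content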
Method in brief: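 HepG2, 24 hr dosing, 10-pt 0.39–200 uM in duplicate, 0.5% DMSO. Fixed 3.7% formaldehyde, permeabilized 0.5% Triton X-100, Hoechst 33342 2 ug/mL. Imaged 20x; nuclear DNA content quantified; bidirectional fit vs DMSO.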

[3] = APR_HepG2_NuclearSize_24hr: Apredica 24-hour HepG2 Assay for Nuclear Size (AID 2282907); settings: high-content imaging, actives raise or lower the signal
Method in brief: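 HepG2, 24 hr dosing, 10-pt 0.39–200 uM, duplicates, 0.5% DMSO final; 3.7% formaldehyde fix, 0.5% Triton X-100; Hoechst 33342 nuclear stain; ArrayScan HCS, Cell Cycle analysis → nuclear size; bidirectional fit vs DMSO.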

[4] = APR_HepG2_CellLoss_24hr: Apredica 24-hour HepG2 Assay for Cell Loss (AID 2282908); settings: high-content imaging;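 for AC50: fit in both directions so a hit may be cell loss or gain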
Method in brief: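 10-pt dose, 0.39–200 uM, n=2/plate; DMSO 0.5% v/v final as negative control. Fix 3.7% formaldehyde 30 min RT, permeabilize 0.5% Triton X-100, stain Hoechst 33342 2 ug/mL, image 20x. Nuclear count, bidirectional fit vs DMSO.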

[5] = APR_HepG2_MicrotubuleCSK_24hr: Apredica 24-hour HepG2 Assay for Microtubule CSK Stabilty (AID 2282909); settings: HepG2 microtubule cytoskeleton imaging, actives raise or lower the signal
Method in brief: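 Human liver HepG2, 24 h dosing, 0.39–200 uM ×10 conc, dup, 0.5% DMSO. 3.7% formaldehyde fix, 0.5% Triton perm, anti-alpha-tubulin (1:200)/Cy5 secondary + Hoechst. HCS imaging, 6 fields/well; gain/loss fit vs DMSO.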

[6] = APR_HepG2_MitoticArrest_24hr: Apredica 24-hour HepG2 Assay for Mitotic Arrest (AID 2282910); settings: high-content imaging, actives raise or lower the signal
Method in brief: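 HepG2 human liver cells were exposed to compounds at 0.39–200 uM (10 concentrations, duplicate) in 0.5% v/v DMSO for 24 hr, then fixed and immunostained for phospho-histone H3 with Hoechst 33342. Mitotic arrest came from HCS fluorescent imaging, fitted bidirectionally against DMSO.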

[7] = APR_HepG2_MitoMass_24hr: Apredica 24-hour HepG2 Assay for Mitochondrial Mass (AID 2282912); settings: high-content imaging, actives raise or lower the signal
Method in brief: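 Mitochondrial mass is read as MitoTracker Red fluorescence intensity from automated imaging, with bidirectional curve fitting relative to DMSO. HepG2 cells received compound (0.39–200 uM, 0.5% DMSO final) for 24 hr and were dye-loaded (250 nM, 30 min) before formaldehyde fixation.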

[8] = APR_HepG2_CellCycleArrest_72hr: Apredica 72-hour HepG2 Assay for Cell Cycle Arrest (AID 2282914); settings: high-content imaging, actives raise or lower the signal
Method in brief: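 Cell cycle arrest in HepG2 was scored from nuclear DNA content after 72 hr compound treatment (0.39–200 uM). Activity, either gain or loss, was fitted against the DMSO baseline.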

[9] = APR_HepG2_CellLoss_72hr: Apredica 72-hour HepG2 Assay for Cell Loss (AID 2282915); settings: high-content imaging
Method in brief: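 HepG2 cells were exposed for 72 hr to compounds at 0.39–200 uM (ten concentrations, duplicate) in 0.5% v/v final DMSO. Nuclei were stained with Hoechst 33342 after 3.7% formaldehyde fixation, imaged at 20x, and counted; fits bidirectional versus DMSO.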

[10] = APR_HepG2_P-H2AX_72hr: Apredica 72-hour HepG2 Assay for H2AX Phosphorylation (AID 2282916); settings: imaging, actives raise or lower the signal;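 note: phospho-histone H2A.x immunostain intensity per cell marking DNA damage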
Method in brief: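 HepG2; cpd 0.39–200 uM ×10 conc, duplicates; 0.5% DMSO; 72 hr. Fix 3.7% formaldehyde 30 min RT, 0.5% Triton X-100 10 min. Anti-phospho-H2A.x 1:200 + Hoechst 2 ug/mL, 60 min RT; ArrayScan imaging.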

[11] = APR_HepG2_MitoMembPot_72hr: Apredica 72-hour HepG2 Assay for Mitochondrial Membrane Potential (AID 2282917); settings: imaging, actives raise or lower the signal
Method in brief: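 HepG2 cells exposed 72 h to compounds at 0.39–200 uM (0.5% v/v DMSO, duplicates); MitoTracker Red CMXRos 250 nM loaded 30 min before 3.7% formaldehyde fixation, imaged by HCS fluorescence. Bidirectional fit versus DMSO.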

[12] = APR_HepG2_MitoticArrest_72hr: Apredica 72-hour HepG2 Assay for Mitotic Arrest (AID 2282918); settings: high-content imaging, actives raise or lower the signal
Method in brief: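 Mitotic arrest in HepG2 is scored from phospho-histone H3 staining after 72 hr dosing across 0.39–200 uM, with DMSO at 0.5% v/v. Nuclei are identified by Hoechst 33342 and fluorescence intensity is quantified per cell.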

[13] = APR_HepG2_MicrotubuleCSK_72hr: Apredica 72-hour HepG2 Assay for Microtubule CSK Stabilty (AID 2282919); settings: HepG2 microtubule cytoskeleton, high-content imaging, actives raise or lower the signal
Method in brief: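 HepG2 human liver cells were dosed for 72 h at ten concentrations from 0.39 to 200 uM in duplicate (0.5% v/v DMSO final). Fixed, permeabilized cells were immunostained for alpha-tubulin (Cy5) with a Hoechst counterstain and imaged at 20x.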

[14] = APR_HepG2_P-H2AX_24hr: Apredica 24-hour HepG2 Assay for H2AX Phosphorylation (AID 2282920); settings: high-content imaging, actives raise or lower the signal
Method in brief: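 Signal comes from a FITC-labeled secondary detecting phospho-histone H2A.x in fixed HepG2 cells, quantified by automated imaging at 20x. Dosing ran 24 hr across 0.39–200 uM with 0.5% v/v DMSO.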

[15] = APR_HepG2_StressKinase_72hr: Apredica 72-hour HepG2 Assay for Stress Kinase (AID 2282921); settings: HepG2 stress kinase (phospho-c-Jun) imaging, actives raise or lower the signal
Method in brief: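 Dose 0.39–200 uM (10 pts, duplicate), 0.5% DMSO; 72 h; fix 3.7% formaldehyde 30 min RT; Triton permeabilize; anti-phospho-c-Jun/Cy3 + Hoechst 60 min RT; image 20x; fit gain/loss vs DMSO.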

[16] = APR_HepG2_StressKinase_24hr: Apredica 24-hour HepG2 Assay for Stress Kinase (AID 2282922); settings: HepG2 stress kinase (phospho-c-Jun) imaging, actives raise or lower the signal
Method in brief: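 HepG2 cells exposed 24 hr to compound at 0.39–200 uM (10 concentrations, duplicate), 0.5% v/v DMSO final. Fixed in 3.7% formaldehyde, permeabilized with Triton X-100, immunolabeled for phospho-c-Jun with Hoechst 33342; HCS fluorescence imaging, bidirectional fit versus DMSO.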

[17] = APR_HepG2_MitoMass_72hr: Apredica 72-hour HepG2 Assay for Mitochondrial Mass (AID 2282924); settings: high-content imaging, actives raise or lower the signal;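 note: MitoTracker Red CMXRos stain intensity per cell imaged as mitochondrial mass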
Method in brief: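 HepG2 cells were exposed for 72 hr to compounds at 0.39–200 uM (ten concentrations, duplicate, 0.5% v/v DMSO final). Live cells were stained with 250 nM MitoTracker Red CMXRos for 30 min, then fixed in 3.7% formaldehyde and imaged by HCS fluorescence.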

Measured: AC50

CCCCCCOC(=O)CC(CC(=O)OCCCCCC)(OC(=O)CCC)C(=O)OCCCCCC
active: [1] 50000 nM
inactive: all other assays above

CCCOc1ccc(S(=O)(=O)N2CCN(CC)CC2)cc1-c1nc2c(CC)n(Cc3ccccn3)nc2c(=O)[nH]1
active: [9] 88500 nM | [10] 99700 nM | [12] 90200 nM
inactive: all other assays above

COc1cc2c(c(OC)c1OC)-c1ccc(OC)c(=O)cc1[C@@H](NC(C)=O)CC2
active: [2] 39.1 nM | [4] 44.7 nM | [6] 38.2 nM | [8] 73.2 nM | [9] 53.6 nM | [10] 81.5 nM | [12] 39.1 nM | [13] 62.8 nM | [14] 79.7 nM | [15] 45.6 nM | [16] 39.1 nM
inactive: [1] | [3] | [5] | [7] | [11] | [17]
